About 7,900 targets were measured; listed, in parts, are those with a hit and a random draw of the rest. About 0.6% of all pairs of compound and target were hits. Values without a mark were called inactive.
How the values were obtained:
Assay in all cases: log2 fold change, soluble protein after heating vs DMSO (PISA); higher = thermal stabilisation; K562 cells, 10 uM, 30 min; active = over 0.2 and 3.5 SD of the protein, either way, in both replicates (recomputed)
[1] = compound: CN1CCN(CCOc2cc(OC3CCOCC3)c3c(Nc4c(Cl)ccc5c4OCO5)ncnc3c2)CC1 [saracatinib]
In short: (§1)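 Quantification of soluble protein used TMTpro 16plex LC-MS/MS, with channel sums equalised. Samples were the supernatant after 21,000xg for 90 min of pooled aliquots from K562 cells (2×10^6 cells/mL) treated with 10 μM compound for 30 min, heated for 3 min over 48°C-58°C, and extracted in PBS with 0.5% NP-40 at 4°C. Values, from duplicates, describe thermal stability against control samples on a log2 fold-change scale.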

[2] = compound: CN1CCN(c2nc(C3=C(c4c[nH]c5ccccc45)C(=O)NC3=O)c3ccccc3n2)CC1 [sotrastaurin]
In short: as §1

[3] = compound: CN1CC[C@H](c2c(O)cc(O)c3c(=O)cc(-c4ccccc4Cl)oc23)[C@H](O)C1 [alvocidib]
In short: as §1

[4] = compound: CN1CCc2c(c3ccccc3n2Cc2ccc(C(=O)NO)cc2)C1 [Tubastatin A]
In short: as §1

[5] = compound: CNC(=O)C1=CC=CC=C1NC2=NC(=NC=C2Cl)NC3=C(C=C(C=C3)N4CCOCC4)OC
In short: as §1

[6] = compound: CNC(=O)c1ccc(Nc2ncc(C(F)(F)F)c(NCc3nccnc3N(C)S(C)(=O)=O)n2)cc1 [defactinib]
In short: as §1

[7] = compound: CNCc1ccc(-c2[nH]c3cc(F)cc4c3c2CCNC4=O)cc1 [rucaparib]
In short: as §1

[8] = compound: CNc1nc(-c2ccc3c(N)n[nH]c3c2)cc(N2C[C@@H](C(=O)NC3CCCCC3)CC[C@H]2C)n1
In short: as §1

[9] = compound: COC(=O)N[C@@H](C)CNc1nccc(-c2cn(C(C)C)nc2-c2cc(Cl)cc(NS(C)(=O)=O)c2F)n1 [encorafenib]
In short: as §1

[10] = compound: COC(=O)[C@H](CCSC)NC(=O)C1=C(C=C(C=C1)NC[C@H](CS)N)C2=CC=CC=C2
In short: as §1

[11] = compound: COC1=CC=C(C=C1)CN2C=CC3=C2C=C(C=C3)C(=O)NO
In short: as §1

[12] = compound: CON(C)C(=O)N1N=C(c2cc(F)ccc2F)S[C@@]1(CCCN)c1ccccc1 [filanesib]
In short: as §1

[13] = compound: CO[C@H]1C[C@@H]2CC[C@@H](C)[C@@](O)(O2)C(=O)C(=O)N2CCCC[C@H]2C(=O)O[C@H]([C@H](C)C[C@@H]2CC[C@H](n3cnnn3)[C@H](OC)C2)CC(=O)[C@H](C)/C=C(\C)[C@@H](O)[C@@H](OC)C(=O)[C@H](C)C[C@H](C)/C=C/C=C/C=C/1C [zotarolimus]
In short: as §1

[14] = compound: COc1cc(C(=O)O)ccc1NC(=O)[C@@H]1N[C@@H](CC(C)(C)C)[C@](C#N)(c2ccc(Cl)cc2F)[C@H]1c1cccc(Cl)c1F [idasanutlin]
In short: as §1

[15] = compound: COc1cc(Nc2ncc3c(n2)-c2ccc(Cl)cc2C(c2c(F)cccc2OC)=NC3)ccc1C(=O)O [alisertib]
In short: as §1

[16] = compound: COc1cc2nc(-c3cc(F)ccc3O)nc(N[C@@H]3CNC[C@H]3C(C)(C)O)c2cc1OC
In short: as §1

[17] = compound: COc1cc2ncnc(Nc3ccc(F)c(Cl)c3)c2cc1OCCCN1CCOCC1 [gefitinib]
In short: as §1

[18] = compound: COc1cccc2cc(-c3nc([C@H]4CC[C@H](C(=O)O)CC4)n4ncnc(N)c34)[nH]c12
In short: as §1

[19] = compound: CS(=O)(=O)CCNCc1ccc(-c2ccc3ncnc(Nc4ccc(OCc5cccc(F)c5)c(Cl)c4)c3c2)o1 [lapatinib]
In short: as §1

[20] = compound: CS(=O)(=O)N1CCN(Cc2cc3nc(-c4cccc5[nH]ncc45)nc(N4CCOCC4)c3s2)CC1 [pictilisib]
In short: as §1

UniProt P29590, sequence (P29590 whole entry, looked up): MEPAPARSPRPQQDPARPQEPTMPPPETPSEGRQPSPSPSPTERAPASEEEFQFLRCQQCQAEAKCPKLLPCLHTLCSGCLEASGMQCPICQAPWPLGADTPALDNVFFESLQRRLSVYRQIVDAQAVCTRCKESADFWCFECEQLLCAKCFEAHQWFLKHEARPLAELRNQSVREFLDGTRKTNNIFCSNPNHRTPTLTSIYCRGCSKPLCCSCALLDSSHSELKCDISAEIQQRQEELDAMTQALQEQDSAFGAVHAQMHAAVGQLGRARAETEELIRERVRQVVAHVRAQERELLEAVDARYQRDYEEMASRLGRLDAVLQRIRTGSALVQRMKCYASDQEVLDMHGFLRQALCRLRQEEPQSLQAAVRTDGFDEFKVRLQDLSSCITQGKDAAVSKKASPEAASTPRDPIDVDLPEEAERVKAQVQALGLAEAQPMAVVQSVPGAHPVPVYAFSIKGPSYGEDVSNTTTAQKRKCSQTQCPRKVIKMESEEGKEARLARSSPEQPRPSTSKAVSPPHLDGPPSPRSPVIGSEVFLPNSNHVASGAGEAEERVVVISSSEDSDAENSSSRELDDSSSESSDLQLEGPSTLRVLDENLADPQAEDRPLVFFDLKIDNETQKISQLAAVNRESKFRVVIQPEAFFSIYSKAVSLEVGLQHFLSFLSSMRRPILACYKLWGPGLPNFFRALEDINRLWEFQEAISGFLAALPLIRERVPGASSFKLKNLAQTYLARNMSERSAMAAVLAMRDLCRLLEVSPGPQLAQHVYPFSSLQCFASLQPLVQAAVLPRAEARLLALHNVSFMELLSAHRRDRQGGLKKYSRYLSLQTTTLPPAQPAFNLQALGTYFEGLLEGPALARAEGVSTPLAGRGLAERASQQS
UniProt O75439, sequence (O75439 whole entry, looked up): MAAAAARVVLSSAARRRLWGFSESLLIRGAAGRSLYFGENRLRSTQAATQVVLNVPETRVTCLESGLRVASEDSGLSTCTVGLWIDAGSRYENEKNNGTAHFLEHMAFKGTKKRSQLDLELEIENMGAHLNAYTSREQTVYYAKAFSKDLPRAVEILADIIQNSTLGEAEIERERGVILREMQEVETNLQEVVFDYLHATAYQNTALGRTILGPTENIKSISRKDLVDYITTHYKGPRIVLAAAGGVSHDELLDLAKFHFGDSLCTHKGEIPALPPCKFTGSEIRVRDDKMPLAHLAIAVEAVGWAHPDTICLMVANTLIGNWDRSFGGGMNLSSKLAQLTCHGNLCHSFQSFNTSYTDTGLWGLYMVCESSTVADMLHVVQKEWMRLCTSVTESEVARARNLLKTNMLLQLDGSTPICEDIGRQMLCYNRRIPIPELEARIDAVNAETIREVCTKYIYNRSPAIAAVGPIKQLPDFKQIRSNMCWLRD
UniProt Q15365, sequence (Q15365 whole entry, looked up): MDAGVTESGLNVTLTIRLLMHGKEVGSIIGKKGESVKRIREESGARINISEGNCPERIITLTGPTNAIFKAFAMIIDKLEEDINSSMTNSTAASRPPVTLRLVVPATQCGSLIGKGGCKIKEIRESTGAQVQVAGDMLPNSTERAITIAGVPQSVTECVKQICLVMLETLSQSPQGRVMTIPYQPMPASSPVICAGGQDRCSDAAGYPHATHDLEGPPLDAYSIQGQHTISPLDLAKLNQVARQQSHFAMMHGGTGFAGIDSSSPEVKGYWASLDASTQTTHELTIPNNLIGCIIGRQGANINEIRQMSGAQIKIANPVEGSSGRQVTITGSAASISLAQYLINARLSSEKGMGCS
UniProt P62333, sequence (P62333 whole entry, looked up): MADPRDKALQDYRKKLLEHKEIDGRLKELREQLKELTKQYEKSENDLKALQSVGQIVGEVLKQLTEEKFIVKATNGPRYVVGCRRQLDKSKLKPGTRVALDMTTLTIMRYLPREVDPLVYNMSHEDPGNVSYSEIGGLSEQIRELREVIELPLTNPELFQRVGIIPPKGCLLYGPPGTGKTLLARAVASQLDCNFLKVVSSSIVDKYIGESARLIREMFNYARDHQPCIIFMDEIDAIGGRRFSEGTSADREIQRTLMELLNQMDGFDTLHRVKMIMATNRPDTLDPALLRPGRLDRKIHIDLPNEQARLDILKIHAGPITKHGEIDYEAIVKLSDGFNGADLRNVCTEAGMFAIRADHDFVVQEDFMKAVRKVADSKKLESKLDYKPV
UniProt Q8NCC3, sequence (Q8NCC3 whole entry, looked up): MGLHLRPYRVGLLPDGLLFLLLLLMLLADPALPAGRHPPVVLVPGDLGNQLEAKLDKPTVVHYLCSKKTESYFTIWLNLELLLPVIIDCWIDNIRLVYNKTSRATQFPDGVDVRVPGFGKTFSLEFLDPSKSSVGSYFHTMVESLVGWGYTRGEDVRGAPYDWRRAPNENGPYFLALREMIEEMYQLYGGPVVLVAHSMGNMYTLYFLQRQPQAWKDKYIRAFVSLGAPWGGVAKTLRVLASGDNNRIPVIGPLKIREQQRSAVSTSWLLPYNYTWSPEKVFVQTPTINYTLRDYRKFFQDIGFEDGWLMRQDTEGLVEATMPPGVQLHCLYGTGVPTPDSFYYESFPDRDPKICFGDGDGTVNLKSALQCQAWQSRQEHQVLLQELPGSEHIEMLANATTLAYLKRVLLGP
UniProt Q86W56, sequence (Q86W56 whole entry, looked up): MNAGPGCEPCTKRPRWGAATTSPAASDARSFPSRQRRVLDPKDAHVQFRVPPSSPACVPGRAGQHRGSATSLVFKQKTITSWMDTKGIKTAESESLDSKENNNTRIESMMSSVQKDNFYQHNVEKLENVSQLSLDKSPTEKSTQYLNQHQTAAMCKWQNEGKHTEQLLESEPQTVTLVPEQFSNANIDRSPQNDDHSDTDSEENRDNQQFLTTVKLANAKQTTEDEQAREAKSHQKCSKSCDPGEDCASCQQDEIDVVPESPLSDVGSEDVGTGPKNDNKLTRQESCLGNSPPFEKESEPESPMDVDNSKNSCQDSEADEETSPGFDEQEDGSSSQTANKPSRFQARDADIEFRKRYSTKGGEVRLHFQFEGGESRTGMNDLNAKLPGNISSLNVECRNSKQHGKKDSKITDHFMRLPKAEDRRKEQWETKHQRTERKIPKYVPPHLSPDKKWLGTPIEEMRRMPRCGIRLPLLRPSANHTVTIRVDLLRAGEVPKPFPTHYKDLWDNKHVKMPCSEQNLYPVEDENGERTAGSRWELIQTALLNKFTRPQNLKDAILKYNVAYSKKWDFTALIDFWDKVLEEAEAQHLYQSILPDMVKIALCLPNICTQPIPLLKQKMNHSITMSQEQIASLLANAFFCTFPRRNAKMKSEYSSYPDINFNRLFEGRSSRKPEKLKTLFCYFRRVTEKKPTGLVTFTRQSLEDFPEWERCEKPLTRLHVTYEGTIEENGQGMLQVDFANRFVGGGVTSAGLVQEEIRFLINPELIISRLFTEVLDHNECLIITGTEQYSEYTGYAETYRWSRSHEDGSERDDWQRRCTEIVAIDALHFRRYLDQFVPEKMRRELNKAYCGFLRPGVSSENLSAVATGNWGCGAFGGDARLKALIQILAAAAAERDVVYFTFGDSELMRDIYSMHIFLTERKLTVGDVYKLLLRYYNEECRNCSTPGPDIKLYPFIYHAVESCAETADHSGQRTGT
UniProt Q13362, sequence (Q13362 whole entry, looked up): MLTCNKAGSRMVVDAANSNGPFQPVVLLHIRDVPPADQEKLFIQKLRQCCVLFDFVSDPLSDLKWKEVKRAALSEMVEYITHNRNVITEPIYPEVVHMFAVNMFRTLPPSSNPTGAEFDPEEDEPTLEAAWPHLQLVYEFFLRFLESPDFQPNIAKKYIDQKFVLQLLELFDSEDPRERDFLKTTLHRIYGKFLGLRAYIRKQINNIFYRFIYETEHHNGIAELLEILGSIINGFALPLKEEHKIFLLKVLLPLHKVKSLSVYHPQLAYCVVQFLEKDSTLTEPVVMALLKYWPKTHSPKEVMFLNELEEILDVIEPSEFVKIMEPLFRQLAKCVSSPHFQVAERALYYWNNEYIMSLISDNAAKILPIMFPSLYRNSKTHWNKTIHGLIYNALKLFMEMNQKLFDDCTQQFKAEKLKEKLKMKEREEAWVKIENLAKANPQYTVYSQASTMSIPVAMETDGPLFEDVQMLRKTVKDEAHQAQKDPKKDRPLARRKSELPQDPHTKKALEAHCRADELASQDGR
UniProt Q10713, sequence (Q10713 whole entry, looked up): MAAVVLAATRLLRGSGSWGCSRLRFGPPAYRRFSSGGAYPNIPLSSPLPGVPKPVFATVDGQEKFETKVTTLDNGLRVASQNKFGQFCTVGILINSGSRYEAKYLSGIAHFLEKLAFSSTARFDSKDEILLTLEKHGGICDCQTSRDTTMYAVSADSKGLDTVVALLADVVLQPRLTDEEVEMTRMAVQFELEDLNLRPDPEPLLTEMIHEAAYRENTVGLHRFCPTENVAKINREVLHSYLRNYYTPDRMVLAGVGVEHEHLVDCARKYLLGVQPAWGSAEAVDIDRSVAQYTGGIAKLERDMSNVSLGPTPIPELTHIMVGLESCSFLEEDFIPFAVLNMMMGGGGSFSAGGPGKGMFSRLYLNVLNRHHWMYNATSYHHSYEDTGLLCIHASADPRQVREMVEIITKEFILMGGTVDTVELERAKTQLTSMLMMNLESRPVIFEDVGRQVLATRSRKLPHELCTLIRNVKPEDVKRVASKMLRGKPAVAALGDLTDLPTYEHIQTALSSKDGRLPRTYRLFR
UniProt O60256, sequence (O60256 whole entry, looked up): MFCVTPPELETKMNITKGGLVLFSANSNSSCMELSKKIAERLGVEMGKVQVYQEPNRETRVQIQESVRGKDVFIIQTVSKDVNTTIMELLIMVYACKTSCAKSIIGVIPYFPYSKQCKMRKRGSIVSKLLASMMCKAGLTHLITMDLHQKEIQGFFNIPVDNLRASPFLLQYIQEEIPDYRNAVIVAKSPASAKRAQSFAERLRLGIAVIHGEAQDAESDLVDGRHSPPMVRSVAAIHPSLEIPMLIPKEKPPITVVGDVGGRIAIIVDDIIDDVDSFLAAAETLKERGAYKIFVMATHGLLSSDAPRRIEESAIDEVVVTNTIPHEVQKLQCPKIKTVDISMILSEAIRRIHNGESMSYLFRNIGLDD

Target	log2 fold change [1]	log2 fold change [2]	log2 fold change [3]	log2 fold change [4]	log2 fold change [5]	log2 fold change [6]	log2 fold change [7]	log2 fold change [8]	log2 fold change [9]	log2 fold change [10]	log2 fold change [11]	log2 fold change [12]	log2 fold change [13]	log2 fold change [14]	log2 fold change [15]	log2 fold change [16]	log2 fold change [17]	log2 fold change [18]	log2 fold change [19]	log2 fold change [20]
PRMT3 (UniProt O60678)	0.021	-0.046	0	-0.017	0.058	-0.005	0.035	0.011	0.061	-0.064	0.026	-0.099	0.008	-0.017	-0.005	0.098	-0.122	-0.111	0.013	0.048
PMPCA (UniProt Q10713)	-0.026	-0.007	-0.101	-0.007	0.007	-0.086	-0.022	0.052	-0.027	-0.022	-0.041	0.013	0.035	-0.1	-0.089	-0.02	0.043	0.009	-0.023	0.018
PPP2R5C isoform 4 (UniProt Q13362)	-0.04	0.009	-0.063	0.012	-0.068	-0.083	-0.003	-0.032	0.06	-0.025	0.125	-0.018	-0.019	0.017	0.031	0.155	-0.004	0.002	0.053	0.021
PDE2A (UniProt O00408)	-0.011	-0.005	-0.003	0.208	0.01	-0.094	-0.051	-0.065	-0.064	-0.042	0.172	-0.118	0.001	-0.089	-0.053	0.134	-0.004	0.027	-0.014	0.148
PARG (UniProt Q86W56)	0.003	-0.102	-0.19	0.051	-0.113	-0.068	0.044	0.115	0.034	-0.025	0.065	-0.057	0.048	-0.093	-0.114	0.013	0.023	0.094	0.013	-0.023
PLEKHM2 (UniProt Q8IWE5)	-0.002	-0.047	-0.119	0.029	-0.215	-0.054	-0.087	-0.019	0.058	-0.014	0.007	-0.09	0.053	-0.083	0.044	-0.041	0.075	-0.041	0.084	0.011
POLR2I (UniProt P36954)	0.134	0.033	0.371	-0.266	0.009	0.141	0.162	0.02	0.015	0.023	-0.012	0.041	-0.017	0.029	0.061	0.076	-0.003	0.062	-0.006	-0.041
PSMC3 (UniProt P17980)	-0.043	-0.035	0.058	0.011	0	0.06	0.033	0.003	0.026	0.004	-0.035	0.043	0.001	0.045	-0.056	-0.015	-0.045	-0.038	0.047	0.013
PCBP1 (UniProt Q15365)	0.009	-0.073	-0.119	0.013	-0.015	-0.151	-0.015	0.03	0.052	-0.034	0.076	-0.036	0.102	-0.044	-0.015	-0.014	-0.003	-0.003	-0.022	-0.036
PSMC6 (UniProt P62333)	-0.01	0.015	0.09	-0.025	-0.003	0.079	0.04	0.009	0.035	0.026	-0.059	0.083	-0.003	0.005	-0.093	-0.024	-0.038	-0.057	0.049	-0.054
PRKCE (UniProt Q02156)	-0.02	-0.425 (active)	-0.143	-0.052	0.075	-0.133	-0.043	0.006	0.037	-0.06	-0.024	-0.082	0	-0.085	-0.078	0.012	0.029	-0.104	0.025	0.099
PRPSAP2 (UniProt O60256)	0.011	0.084	0.003	-0.018	-0.017	0.01	-0.014	0.03	-0.004	-0.012	-0.168	0.084	0.029	0.012	-0.078	0.011	-0.022	0.025	-0.011	-0.233 (active)
PDS5A (UniProt Q29RF7)	-0.094	-0.62 (active)	-0.122	-0.235	0.051	-0.045	-0.025	0.053	0.028	0.006	0.076	-0.316	-0.137	-0.012	0.067	0.043	-0.125	-0.19	-0.072	-0.014
PI4K2A (UniProt Q9BTU6)	0.058	0.041	0.013	-0.008	-0.024	-0.014	-0.027	-0.11	0.057	0.02	0.012	-0.066	-0.037	-0.044	-0.006	-0.015	-0.027	0.005	0	0.049
PML (UniProt P29590)	-0.001	-0.038	-0.005	-0.051	0.024	-0.053	-0.008	-0.031	0.005	0	-0.043	0.014	0.041	0.003	-0.022	-0.026	-0.015	-0.081	0.024	0.119
PRKAB1 (UniProt Q9Y478)	0.077	0	-0.041	0.087	-0.117	-0.037	0.011	-0.02	0.028	-0.021	0.024	-0.022	0.07	-0.223	-0.105	-0.034	-0.024	0.05	-0.049	-0.063
PSMC1 (UniProt P62191)	-0.062	-0.022	0.057	-0.009	-0.019	0.083	0.043	0.024	0.022	-0.001	-0.062	0.03	-0.013	0.009	-0.049	-0.018	-0.05	-0.015	0.054	-0.006
POLA1 (UniProt P09884)	0.006	-0.096	-0.163	0.025	0.079	-0.156	-0.126	-0.016	-0.005	-0.035	0.053	-0.023	0.008	0.003	-0.053	0.016	0.015	-0.008	-0.005	0.033
PGGHG (UniProt Q32M88)	0.061	-0.014	0.009	0.04	-0.029	0.127	0.02	0.017	-0.086	-0.02	-0.022	0.073	0.024	0.162	-0.123	0.082	-0.062	0.041	-0.08	0.042
PYGB (UniProt P11216)	0.012	-0.142	0.153	-0.003	-0.391 (active)	-0.091	-0.004	-0.042	0.024	-0.009	-0.024	0.035	-0.023	-0.013	-0.019	0.237 (active)	-0.037	0.028	-0.223	-0.164
PMPCB (UniProt O75439)	0.001	0.051	-0.073	-0.068	0.005	-0.042	-0.033	-0.003	-0.022	-0.029	-0.046	0.036	0.047	-0.122	-0.078	0.046	0.006	0.008	-0.054	-0.012
PC (UniProt P11498)	-0.088	-0.033	-0.005	0.001	-0.023	-0.113	0.043	0.09	-0.044	-0.076	0.05	0.08	-0.04	-0.372 (active)	-0.039	0.14	0.024	0.014	-0.011	0.09
PPP2R5C isoform 5 (UniProt Q13362)	0.007	-0.018	-0.045	0.014	-0.02	-0.044	-0.019	0.023	0.126	-0.042	0.022	-0.126	0.031	-0.137	-0.11	0.082	-0.018	-0.012	0	0.111
PLA2G15 (UniProt Q8NCC3)	-0.052	-0.095	0.028	0.036	0.065	0.012	-0.064	-0.036	0.176	-0.018	-0.041	-0.076	-0.007	0.01	0.095	0.03	0.001	0.056	-0.001	-0.01
PDPK1 (UniProt O15530)	-0.008	0.034	-0.075	0.023	-0.064	-0.025	-0.056	0.385 (active)	0.041	0	-0.015	-0.097	0.04	-0.048	-0.017	0.011	-0.028	0.01	-0.058	-0.179
POMK (UniProt Q9H5K3)	-0.047	0.007	-0.083	0.021	0.022	0.024	0.168	-0.052	0.089	-0.056	-0.025	-0.019	-0.101	-0.017	0.077	-0.037	-0.02	0.04	0.067	0.077

From the supplement of paper PMC10849652
